High-throughput results: PubChem, several laboratories
Beta apoptosis: inhibitors of cytokine-induced beta cell apoptosis, primary screen, luminescence | INS-1E cytokine-induced death, ATP luminescence, 48 h; percent of positive-control rescue, neutral wells zero | protection from apoptosis, % (concentration not given with the values) | 0.8% of 300,000 active;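 active means Every replicate reaches about 75%, or at least half do and their mean reaches it too, limit read from the data; inconclusive means At least half of replicates reach the limit but their mean does not; inactive means Under half of replicates reach the limit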;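 further: 0% = cytokine-treated negative control wells and 100% = positive control rescue; higher means more ATP so stronger rescue from cytokine killing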
CSC inhib: cancer stem cell viability inhibitors, primary screen, luminescence; cancer stem cell-like cells viability; inhibition, % at 7.5 µM; 1.1% of 300,000 active; AID 2717, 2010; in the data active means inhibition above about 75%; inconclusive means no clear call, values can overlap the other calls; tested in HMLE shEcad cells
Calb FLC: C. albicans growth inhibition with fluconazole, primary screen, CaCi-2 strain, Alamar Blue fluorescence; C. albicans CaCi-2 (fluconazole-resistant clinical isolate) + fluconazole, 48 h; growth inhibition, % (concentration not given with the values); 0.57% of 300,000 active; AID 1979, 2009;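 active means growth inhibition above about 58% in most replicates, limit read from the data, passing the limit was not always enough; inconclusive means exactly half the replicates above a set limit; inactive means most replicates below a set limit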;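 further: all wells also contain fluconazole at 8 µg/ml as a sub-toxic cotreatment; 0% = median of DMSO wells and 100% = median of geldanamycin control wells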
SKKanGAS inh: S. pyogenes SKKanGAS growth inhibitors in kanamycin, primary screen, streptokinase expression inhibitor project, SKKanGAS strain, BacTiter-Glo luminescence. inhibition, % at 7.5 µM. 6 h. 1.3% of 300,000 active;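 active means mean replicate score, as percent of positive control median, at least 50; inconclusive means mean below 50 but one replicate at or above 50; inactive means mean and every replicate below 50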;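 further: strain carries kanamycin resistance gene driven by streptokinase promoter and grows in 40 µg/ml kanamycin; loss of luminescence reflects streptokinase promoter inhibition or plain growth inhibition; 0% = median of DMSO wells and 100% = positive control at its reference dose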
MPTP block: mitochondrial permeability transition pore inhibitors, primary screen, biochemical, isolated mouse mitochondria, absorbance. Ca2+ swelling absorbance, 30 min. inhibition, % at 10 µM. 1.4% of 360,000 active. AID 602449, 2012;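 active means inhibition of 50% or more, scaled per plate between neutral and stimulator controls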;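 further: 0% = DMSO wells given calcium and 100% = 1 mM EGTA wells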
Mdm2-MdmX inh: inhibitors of human Mdm2-MdmX association, primary screen, cell-based, luminescence, split luciferase, SaOS-2, uHTS. Protein Mdm4 (Homo sapiens) + E3 ubiquitin-protein ligase Mdm2 (Homo sapiens), …. SaOS-2 split-luciferase Mdm2/MdmX complementation. inhibition, % at 8 µM. 3% of 330,000 active. AID 485346, 2010;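 active means inhibition of at least 50% at 8 µM in the primary screen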
Target sequence (O15151 whole entry, looked up): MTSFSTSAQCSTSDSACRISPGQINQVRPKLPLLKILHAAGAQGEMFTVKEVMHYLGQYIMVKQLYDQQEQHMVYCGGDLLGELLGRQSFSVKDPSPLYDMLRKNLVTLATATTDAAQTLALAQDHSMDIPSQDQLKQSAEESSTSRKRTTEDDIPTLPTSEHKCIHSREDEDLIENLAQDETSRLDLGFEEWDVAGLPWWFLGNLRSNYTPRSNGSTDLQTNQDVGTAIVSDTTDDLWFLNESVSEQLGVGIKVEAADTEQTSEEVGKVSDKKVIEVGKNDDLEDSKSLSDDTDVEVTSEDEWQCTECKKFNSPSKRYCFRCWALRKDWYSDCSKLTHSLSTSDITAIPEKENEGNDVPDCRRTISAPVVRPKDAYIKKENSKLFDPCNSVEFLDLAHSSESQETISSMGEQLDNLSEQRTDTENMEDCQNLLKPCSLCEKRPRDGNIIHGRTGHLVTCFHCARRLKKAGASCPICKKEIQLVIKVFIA
Target sequence (Q00987 whole entry, looked up): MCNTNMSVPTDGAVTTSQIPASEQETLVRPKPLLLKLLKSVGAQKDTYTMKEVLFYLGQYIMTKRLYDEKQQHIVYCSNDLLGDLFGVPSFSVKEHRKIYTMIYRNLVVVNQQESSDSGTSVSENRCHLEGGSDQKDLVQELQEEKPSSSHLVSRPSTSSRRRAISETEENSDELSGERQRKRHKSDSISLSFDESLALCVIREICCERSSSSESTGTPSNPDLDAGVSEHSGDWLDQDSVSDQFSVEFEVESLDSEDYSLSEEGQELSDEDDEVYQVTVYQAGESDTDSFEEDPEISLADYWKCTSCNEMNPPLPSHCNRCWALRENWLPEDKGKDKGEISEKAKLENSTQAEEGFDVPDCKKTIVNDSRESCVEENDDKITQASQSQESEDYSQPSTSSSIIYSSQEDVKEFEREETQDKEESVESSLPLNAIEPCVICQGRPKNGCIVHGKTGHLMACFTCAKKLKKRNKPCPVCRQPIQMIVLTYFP
Mdm2 MdmX conf: Mdm2-MdmX complex disruptors, retested hits, confirmation, luminescence, single concentration; shares compounds with Mdm2-MdmX inh; Mdm2-MdmX binding, luminescent assay; inhibition, % at 8 µM; 55% of 10,000 active; in the data active means inhibition above about 40%
FLuc counter: full-length luciferase signal inhibition, confirmation, counter-screen for Mdm2/MdmX interaction inhibitor project, cell-based, single concentration, SaOS-2; shares compounds with Mdm2-MdmX inh; SaOS-2 full-length luciferase counterscreen, luminescence; inhibition, % at 8 µM; 77% of 6,200 active; AID 504607, 2011;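 active means mean inhibition at 8 µM reaching about 37%, which flags the compound as non-specific, limit read from the data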;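 further: p53-null SaOS-2 cells with luciferase driven by a doxycycline-inducible promoter; compound on cells about two nights before reading with doxycycline added after day one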
Rh123 counter: fluorescence retest of MPTP screen hits in isolated mitochondria, single concentration; shares compounds with MPTP block; membrane potential, Rhodamine 123 fluorescence; inhibition, % at 10 µM; 78% of 5,000 active; in the data active means inhibition above about 22%;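 further: 0% = DMSO vehicle and 100% = positive control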
MPTP swell DR: mitochondrial permeability transition pore inhibitors, dose response, biochemical, absorbance, uHTS hits; shares compounds with MPTP block; isolated mitochondria swelling; IC50, µM; 58% of 780 active; in the data active means IC50 below about 20 µM
MPTP cs DR: fluorescent counter-screen in isolated mitochondria, dose response, counter-screen for MPTP inhibitor project, biochemical, fluorescence, uHTS hits | AID 651564, 2012 | 49% of 780 active | isolated mitochondria counterscreen, fluorescence read-out | shares compounds with MPTP block | IC50, µM; in the data active means IC50 below about 80 µM
* = called active by the depositor; i = inactive; u = inconclusive; x = no result shown; ! = not active in a repeat. Only some compounds are listed: those with a hit (about 5.4% of all), similar ones and a draw of the others.

SMILES | Beta apoptosis | CSC inhib | Calb FLC | SKKanGAS inh | MPTP block | Mdm2-MdmX inh | Mdm2 MdmX conf | Rh123 counter | others
O=C(NC(=S)Nc1nc2c(s1)CSc1ccccc1-2)c1ccccc1 | 17.4 | -5.7 | 43.2 | 37.5 | 94.8* | 68.1* | 7.8 | 90.8*
CN1CCCC(CC2c3ccccc3Sc3ccccc32)C1 (configuration not stated) | x | 9.1 | x | x | 99.9* | 59.1* | 38.9 | -18.8 | FLuc counter=64.6*;MPTP swell DR=9.44*;MPTP cs DR=>80
COc1cc(OC)cc(C(=O)NCC(=O)NCCN2C(=O)S/C(=C\c3ccc4c(c3)OCO4)C2=O)c1 | x | x | x | x | -0.4 | x | x | x
Cc1ccnc(N/N=C/c2ccccc2)n1 | 1.8 | -4.3 | 11.1 | -6.7 | 0.5 | -20.0 | x | x
O=C(Nc1cccc(Cl)c1)C1C2CCC3C(CCC21)C3(Cl)Cl (configuration not stated) | 5.7 | -13.0 | -15.4 | 2.8 | 98.7* | 68.6* | 12.8 | 95.6*
CCOc1ccc(C2C=C(c3ccc(C)cc3)Nc3nnnn32)cc1 (configuration not stated) | -0.4 | 14.2 | 2.9 | 33.9 | 73.1* | 50.1* | 12.2 | 26.0*
COc1cccc(/C=N/Nc2nc(Nc3ccc([N+](=O)[O-])cc3)nc(N3CCCC3)n2)c1O | 59.9 | x | 72.1* | 72.9* | 0.4 | 96.1* | 89.4* | x | FLuc counter=39.1*
CCSCCc1nnc(NC(=O)Nc2cccc(C(F)(F)F)c2)s1 | 118.9* | 27.4 | -8.9 | 12.3 | 79.5* | 94.9* | 95.2* | 72.6* | FLuc counter=49.6*
CCN(CC)CCN(Cc1cc2cc(C)ccc2[nH]c1=O)C(=S)Nc1ccccc1 | -0.2 | -2.5 | 47.9 | 3.2 | -0.1 | 33.1 | x | x
C[C@H](O)CNC(=O)c1[nH]cnc1C(=O)Nc1ccc(CNC(=O)OC(C)(C)C)cc1 | x | x | x | x | -0.8 | x | x | x
CCN=c1scc(-c2ccccc2)n1/N=C/c1ccccn1 | 38.9 | 28.6 | 19.7 | -5.8 | 66.0* | 84.8* | 66.2* | 46.2* | FLuc counter=127.3*
COc1ccccc1CNC(=O)COC(=O)C1=COCCO1 | -3.8 | -14.9 | -0.6 | 4.4 | -4.6 | 5.8 | x | x
Cc1ccc2nc3c(c(Nc4ccc5c(c4)OCCO5)c2c1)CCC3 | 21.1 | -0.7 | 11.4 | 11.7 | 53.7* | 56.1* | 15.1 | 75.7*
O=C(Nc1nc(-c2ccccc2)cs1)c1ccccc1F | 8.1 | 7.3 | -3.5 | -10.7 | 5.1 | -43.8 | x | x
CC1(/[N+]([O-])=C\c2ccccc2F)CCCCC1=O (configuration not stated) | 2.7 | -0.2 | 0.5 | 0.3 | 0.1 | 22.6 | x | x
NC(N)=Nc1nc(-c2ccccc2)c2cc(F)ccc2n1 | -1.3 | 7.3 | 4.2 | -0.4 | 82.1* | 66.4* | 59.8* | 1.5 | FLuc counter=48.8*;MPTP swell DR=6.17*;MPTP cs DR=46.8*
Cc1ccc(-n2cc(CN3CCC(CO)(Cc4ccccc4)CC3)cn2)cc1 | -6.7 | 14.2 | -22.9 | 0.4 | x | 37.1 | x | x
O=C(c1cccc(Cl)c1Cl)N1CCN(c2ccccn2)CC1 | 2.1 | -10.1 | -1.2 | 1.8 | -2.9 | -21.4 | x | x
O=C(Nc1ccccc1NC(=O)c1c(F)c(F)c(F)c(F)c1F)c1c(F)c(F)c(F)c(F)c1F | 0.4 | 10.1 | 12.2 | 2.2 | 93.1* | 54.4* | 31.6 | 94.8* | FLuc counter=40.5*
CSc1nc(N)c2c(n1)N(C)C=NS2(=O)=O | x | x | x | x | -2.1 | x | x | x
CC1CN(S(=O)(=O)c2ccc(C(=O)Nc3nc(-c4cc5ccccc5o4)cs3)cc2)CC(C)O1 (configuration not stated) | 54.5 | 28.7 | -11.2 | 4.0 | 88.0* | 76.1* | 19.9 | 19.0 | MPTP swell DR=i;MPTP cs DR=<2.5*
O=C(N/N=C/c1c(O)ccc2ccccc12)c1[nH]ncc1Br | 102.7* | 107.6* | 46.3 | 14.2 | 54.7* | 64.6* | 75.7* | 55.4* | FLuc counter=40.5*
COc1ccc(C2CC(c3ccco3)n3ncnc3N2)cc1 (configuration not stated) | -3.1 | 0.1 | -2.5 | -2.2 | -2.0 | 9.1 | x | x
CN(CC(=O)Nc1c(Cl)cccc1Cl)CC(=O)N1CCc2ccccc21 | x | x | x | x | -0.2 | x | x | x
CCOC(=O)c1sc(NC(=O)Nc2cccc(Cl)c2)cc1C | 101.2* | -4.6 | -9.8 | 94.9* | 79.1* | 77.6* | 71.1* | 49.2* | FLuc counter=34.4
SMILES | Beta apoptosis | CSC inhib | Calb FLC | SKKanGAS inh | MPTP block | Mdm2-MdmX inh | Mdm2 MdmX conf | Rh123 counter | others
CN(C)CCCNc1ncnc2c1c(-c1ccccc1)cn2-c1ccccc1 | 2.2 | 14.7 | -2.4 | -4.3 | 59.4* | 61.3* | 42.4* | -5.8 | FLuc counter=89.3*;MPTP swell DR=i;MPTP cs DR=>80
COc1ccccc1OCCOC(=O)Nc1ccccc1 | -7.4 | -6.4 | -10.3 | 6.6 | -1.4 | -28.7 | x | x
O=[N+]([O-])c1ccc(NC(=S)NCCc2ccc(F)cc2)cc1 | 75.5* | 2.2 | u | 0.0 | 99.5* | 86.3* | 63.4* | 80.9* | FLuc counter=85.9*
C=CCn1c(SCC(=O)N2CCN(CCO)CC2)nc2sc3c(c2c1=O)CCC3 | x | 0.6 | -0.6 | -0.1 | -0.7 | -6.4 | x | x
CCOc1cc(NC(=S)NCCCOC)c(OCC)cc1NC(=O)c1cccs1 | 3.1 | -8.9 | 0.1 | 5.6 | -2.1 | -6.3 | x | x
COc1cccc(/C=C2/Sc3ccc(C(=O)NCCN4CCCCCC4)cc3NC2=O)c1 | x | -16.3 | 1.1 | 12.1 | 95.4* | 97.9* | 30.2 | -7.4
COc1ccc(-c2ccc(C(C)=O)cc2)cc1[C@H]1[C@@H]2C=CCC[C@@]2(C)C(=O)N1Cc1ccccc1 | 13.1 | 67.6 | x | x | -1.5 | 41.3 | x | x
COc1ccccc1-n1c(SCC(=O)NC2CCS(=O)(=O)C2)nc2cc([N+](=O)[O-])ccc21 (configuration not stated) | -0.6 | 1.0 | -3.4 | 2.4 | 0.8 | 20.0 | x | x
CCc1ccc(N2CN(Cc3ccco3)CNC2=S)cc1 | -0.3 | 0.1 | -15.6 | -2.1 | 1.5 | -14.8 | x | x
Fc1ccc2[nH]c3c(N4CCc5ccccc5C4)ncnc3c2c1 | 127.3* | u | -18.1 | 21.0 | 88.8* | 56.9* | 34.5 | 82.9*
